According to PubChem BioAssay (NCI):
This is part of a sample that, as a whole, favours compounds with a hit. Of some 83,000 tested, about 20% had one in any assay.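 Cell lines were cultured in 96-well plates, exposed to a single compound concentration, and assessed for percent growth 48 hours later.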 Calls of active or inactive are those of the source. How the source made its calls: active means growth percent below 10; inactive means the rest.

How the values were obtained:
Assay in all cases: NCI-60 one-dose screen, 48 h (100 = growth as untreated, 0 = no growth, -100 = all killed)
HOP-92 NSCLC = conditions: 10 µM unless noted
COLO 205 colon = conditions: 10 µM
MALME-3M melanoma = conditions: 10 µM unless noted
SF-295 CNS = conditions: 10 µM unless noted
SNB-19 CNS = conditions: 10 µM unless noted
LOX IMVI melanoma = conditions: 10 µM unless noted
SN12C renal = conditions: 10 µM unless noted
TK-10 renal = conditions: 10 µM unless noted
CAKI-1 renal = conditions: 10 µM unless noted
SR leukemia = conditions: 10 µM
RPMI-8226 leukemia = conditions: 10 µM unless noted
OVCAR-4 ovarian = conditions: 10 µM unless noted
IGROV1 ovarian = conditions: 10 µM
BT-549 breast = conditions: 10 µM
HCC-2998 colon = conditions: 10 µM unless noted
NCI-H522 lung = conditions: 10 µM unless noted
EKVX NSCLC = conditions: 10 µM unless noted
CCRF-CEM leukemia = conditions: 10 µM unless noted
SK-MEL-28 melanoma = conditions: 10 µM unless noted

Measured: growth

CN(C)P1(N(C)C)=NP(N(C)C)(N(C)C)=NP(N(C)C)(N(C)C)=N1
inactive: HOP-92 NSCLC 76% | COLO 205 colon 113% | MALME-3M melanoma 106% | SF-295 CNS 101% | SNB-19 CNS 103% | LOX IMVI melanoma 92.7% | SN12C renal 107% | TK-10 renal 95.3% | CAKI-1 renal 79% | SR leukemia 92.6% | RPMI-8226 leukemia 98.1% | OVCAR-4 ovarian 95% | IGROV1 ovarian 95.4% | BT-549 breast 105% | HCC-2998 colon 111%

c1ccc(CCN2CCCCC2Cc2ccccc2)cc1 (stereo not drawn)
inactive: HOP-92 NSCLC 100% | NCI-H522 lung 83.5% | MALME-3M melanoma 97.7% | SF-295 CNS 91.4% | SNB-19 CNS 111% | LOX IMVI melanoma 90.9% | EKVX NSCLC 93.4% | SN12C renal 99.2% | TK-10 renal 96.6% | CAKI-1 renal 101% | CCRF-CEM leukemia 105% | RPMI-8226 leukemia 107% | OVCAR-4 ovarian 115% | IGROV1 ovarian 92.5% | BT-549 breast 111% | HCC-2998 colon 83.6%

Nc1ncnc2c1c(C(=O)NO)cn2C1OC(CO)C(O)C1O (stereo not drawn)
active: HOP-92 NSCLC -37% | NCI-H522 lung -51.1% | COLO 205 colon -36.1% | MALME-3M melanoma -41.1% | SF-295 CNS -47.6% | LOX IMVI melanoma -5.18% | SK-MEL-28 melanoma -52.3% | EKVX NSCLC 6.87% | SN12C renal -31.9% | TK-10 renal 6.25% | CAKI-1 renal -23.1% | CCRF-CEM leukemia -17.6% | RPMI-8226 leukemia -21.7% | OVCAR-4 ovarian 0.579% | IGROV1 ovarian -71.1% | BT-549 breast -0.861% | HCC-2998 colon -38.7%
inactive: SNB-19 CNS 11.9%

O=C1NC2(CCNCC2)Nc2ccccc21
inactive: HOP-92 NSCLC 107% | NCI-H522 lung 97.5% | MALME-3M melanoma 117% | SF-295 CNS 107% | SNB-19 CNS 96.2% | LOX IMVI melanoma 102% | EKVX NSCLC 109% | SN12C renal 99.1% | TK-10 renal 98.3% | CCRF-CEM leukemia 94.9% | SR leukemia 86.9% | OVCAR-4 ovarian 116% | IGROV1 ovarian 113% | BT-549 breast 108% | HCC-2998 colon 103%

COc1cc(C2(C#N)CCN(C)CC2)cc(OC)c1OC
inactive: HOP-92 NSCLC 100% | COLO 205 colon 107% | MALME-3M melanoma 113% | SF-295 CNS 98.8% | SNB-19 CNS 102% | LOX IMVI melanoma 93.8% | SK-MEL-28 melanoma 106% | EKVX NSCLC 112% | SN12C renal 103% | TK-10 renal 108% | CAKI-1 renal 79.1% | CCRF-CEM leukemia 116% | SR leukemia 91.2% | RPMI-8226 leukemia 106% | OVCAR-4 ovarian 104% | IGROV1 ovarian 109% | BT-549 breast 101%

COc1ccc(C(c2ccc(OC)cc2)C(Cl)(Cl)Cl)cc1
inactive: HOP-92 NSCLC 63.9% | NCI-H522 lung 60% | MALME-3M melanoma 91.8% | SF-295 CNS 102% | SNB-19 CNS 84% | SK-MEL-28 melanoma 103% | EKVX NSCLC 95.7% | SN12C renal 97.8% | TK-10 renal 90.3% | CAKI-1 renal 68.4% | CCRF-CEM leukemia 55.6% | SR leukemia 71.8% | RPMI-8226 leukemia 71.5% | BT-549 breast 110% | HCC-2998 colon 94.4%

C[C@]12CCc3sc(-c4ccc(Cl)cc4)nc3C1=CC[C@@H]1[C@@H]2CC[C@]2(C)C(=O)CC[C@@H]12
active: SF-295 CNS 5.96% | RPMI-8226 leukemia -17.8%
inactive: HOP-92 NSCLC 98.6% | COLO 205 colon 97.2% | MALME-3M melanoma 75% | SNB-19 CNS 56.2% | LOX IMVI melanoma 55.1% | SK-MEL-28 melanoma 63.1% | EKVX NSCLC 72.3% | SN12C renal 65.9% | CAKI-1 renal 67.7% | CCRF-CEM leukemia 14.5% | OVCAR-4 ovarian 74% | BT-549 breast 60.6% | HCC-2998 colon 90.4%

O=C1C=CC(=O)C2C1C1(Cl)C(Cl)=C(Cl)C2(Cl)C1(Cl)Cl (stereo not drawn)
inactive: HOP-92 NSCLC 15.7% | COLO 205 colon 74.7% | MALME-3M melanoma 49.2% | SF-295 CNS 39.5% | SNB-19 CNS 73.8% | LOX IMVI melanoma 50.5% | SK-MEL-28 melanoma 67.7% | EKVX NSCLC 41.3% | TK-10 renal 71.5% | CAKI-1 renal 51.8% | RPMI-8226 leukemia 67.9% | OVCAR-4 ovarian 58.1% | IGROV1 ovarian 56.4% | BT-549 breast 36.4%

CC(=O)[O][Hg][c]1ccccc1
inactive: SF-295 CNS 13.6% | RPMI-8226 leukemia 10.1%
active: HOP-92 NSCLC -94.7% | NCI-H522 lung -32.8% | COLO 205 colon -98.5% | MALME-3M melanoma -88% | SNB-19 CNS -26.6% | LOX IMVI melanoma -88.2% | EKVX NSCLC -35.7% | SN12C renal -90.5% | TK-10 renal -94.7% | CAKI-1 renal -69.7% | CCRF-CEM leukemia 0.0979% | SR leukemia -31.3% | OVCAR-4 ovarian -25.2% | IGROV1 ovarian -55.1% | BT-549 breast -96.7% | HCC-2998 colon -96.5%
